# Experimental data published in the supplement of paper PMC6555819.
# How the values were obtained:
# Assay in all cases: PBM binding z-score (relative to random genomic background probes); higher = stronger binding; sequences stand for … in GC…GCGATTGACAGCGTAGAATGAAGG
# [1] = test system: FXR:RXRa (NR concentration 270 nM, RXRa partner concentration 90 nM)
# Summary of the method: (§1)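 Each nuclear receptor dimer, without ligand, was incubated for 1 h on custom Agilent 4×180K protein-binding microarrays. Binding was detected with antibodies against each partner (one per run), and scanned fluorescence was regression-normalized. The binding z-scores are referenced to random human genomic background probes.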
# [2] = test system: LXRa:RXRa (NR concentration 270 nM, RXRa partner concentration 90 nM)
# Summary of the method: as §1
# [3] = test system: LXRa homodimer (NR concentration 270 nM)
# Summary of the method: as §1
# [4] = test system: LXRb:RXRa (NR concentration 270 nM, RXRa partner concentration 90 nM)
# Summary of the method: as §1
# [5] = test system: LXRb homodimer (NR concentration 270 nM)
# Summary of the method: as §1
# [6] = test system: PPARa:RXRa (NR concentration 270 nM, RXRa partner concentration 90 nM)
# Summary of the method: as §1
# [7] = test system: PPARg:RXRa (NR concentration 180 nM, RXRa partner concentration 90 nM)
# Summary of the method: as §1
# [8] = test system: PPARg:RXRa 270nM:90nM, anti-RXR (NR concentration 270 nM, RXRa partner concentration 90 nM)
# Summary of the method: as §1
# [9] = test system: PPARg:RXRa 30nM:10nM, anti-RXR (NR concentration 30 nM, RXRa partner concentration 10 nM)
# Summary of the method: as §1
# [10] = test system: PPARg:RXRa 90nM:30nM, anti-RXR (NR concentration 90 nM, RXRa partner concentration 30 nM)
# Summary of the method: as §1
sequence,measurement,setting,value
GCTTTTAGTTGAAAGGGCAACCGAATGATTCTCG,PBM binding z-score,[1],0.288
same,PBM binding z-score,[2],0.561
same,PBM binding z-score,[3],-0.0833
same,PBM binding z-score,[4],0.53
same,PBM binding z-score,[5],0.106
same,PBM binding z-score,[6],2.2
same,PBM binding z-score,[7],2.24
same,PBM binding z-score,[8],4.03
same,PBM binding z-score,[9],1.85
same,PBM binding z-score,[10],3.97
AGTCAAAGTTCACTCGGTAACGTAAGATTCAGCT,PBM binding z-score,[1],5.02
same,PBM binding z-score,[2],5.41
same,PBM binding z-score,[3],3.18
same,PBM binding z-score,[4],3.38
same,PBM binding z-score,[5],1.27
same,PBM binding z-score,[6],4.24
same,PBM binding z-score,[7],5.6
same,PBM binding z-score,[8],5.93
same,PBM binding z-score,[9],2.54
same,PBM binding z-score,[10],4.94
CGTCCAAGGTCATCGGAGGTCAGTGAAGACAGAT,PBM binding z-score,[1],8.01
same,PBM binding z-score,[2],7.87
same,PBM binding z-score,[3],5.77
same,PBM binding z-score,[4],6.23
same,PBM binding z-score,[5],1.29
same,PBM binding z-score,[6],5.95
same,PBM binding z-score,[7],5.99
same,PBM binding z-score,[8],5.91
same,PBM binding z-score,[9],2.4
same,PBM binding z-score,[10],4.7
TCAGACAGGTGAAGGTAACACAGGTACGCAGTCG,PBM binding z-score,[1],1.04
same,PBM binding z-score,[2],1.17
same,PBM binding z-score,[3],0.113
same,PBM binding z-score,[4],1.01
same,PBM binding z-score,[5],0.0867
same,PBM binding z-score,[6],1.53
same,PBM binding z-score,[7],1.29
same,PBM binding z-score,[8],2.67
same,PBM binding z-score,[9],3.9
same,PBM binding z-score,[10],3.28
ATCTATAGGTAAAGTTCAGTGAAAGATCGATAGA,PBM binding z-score,[1],1.21
same,PBM binding z-score,[2],1.7
same,PBM binding z-score,[3],1.38
same,PBM binding z-score,[4],1.19
same,PBM binding z-score,[5],0.71
same,PBM binding z-score,[6],2.2
same,PBM binding z-score,[7],3.67
same,PBM binding z-score,[8],4.69
same,PBM binding z-score,[9],2.81
same,PBM binding z-score,[10],4.71
TCATATAGTTAAAGGTGAAAGTCGAACGATATGA,PBM binding z-score,[1],0.692
same,PBM binding z-score,[2],1.27
same,PBM binding z-score,[3],-0.183
same,PBM binding z-score,[4],1.25
same,PBM binding z-score,[5],0.00404
same,PBM binding z-score,[6],2.69
same,PBM binding z-score,[7],2.49
same,PBM binding z-score,[8],3.41
same,PBM binding z-score,[9],3.96
same,PBM binding z-score,[10],3.79
CGACCTAGGTCAGAACAGGACAGTGAAGGATGAT,PBM binding z-score,[1],2.95
same,PBM binding z-score,[2],1.5
same,PBM binding z-score,[3],0.143
same,PBM binding z-score,[4],1.08
same,PBM binding z-score,[5],-0.535
same,PBM binding z-score,[6],2.08
same,PBM binding z-score,[7],1.55
same,PBM binding z-score,[8],1.2
same,PBM binding z-score,[9],-0.0187
same,PBM binding z-score,[10],0.682
ATACCAAGGTGATCGTGAGCTCGTTGATACTAAC,PBM binding z-score,[1],0.125
same,PBM binding z-score,[2],-0.0736
same,PBM binding z-score,[3],-0.322
same,PBM binding z-score,[4],0.0963
same,PBM binding z-score,[5],-0.116
same,PBM binding z-score,[6],0.174
same,PBM binding z-score,[7],0.373
same,PBM binding z-score,[8],-0.151
same,PBM binding z-score,[9],-0.316
same,PBM binding z-score,[10],-0.0822
GCTATTAGTTGAAAGGCCAACCGAATGATTCTCG,PBM binding z-score,[1],0.0459
same,PBM binding z-score,[2],0.417
same,PBM binding z-score,[3],0.216
same,PBM binding z-score,[4],0.305
same,PBM binding z-score,[5],-0.435
same,PBM binding z-score,[6],1.3
same,PBM binding z-score,[7],1.43
same,PBM binding z-score,[8],3.21
same,PBM binding z-score,[9],1.27
same,PBM binding z-score,[10],2.6
CCTTACGGGTCACTCCAGGTTATCGCATCGGAGT,PBM binding z-score,[1],4.86
same,PBM binding z-score,[2],7.44
same,PBM binding z-score,[3],2.05
same,PBM binding z-score,[4],5.17
same,PBM binding z-score,[5],0.292
same,PBM binding z-score,[6],4.26
same,PBM binding z-score,[7],3.02
same,PBM binding z-score,[8],3.76
same,PBM binding z-score,[9],0.874
same,PBM binding z-score,[10],2.38
CCTAGCAGGCCAGGCTCACTCAAGCATTTCGCTT,PBM binding z-score,[1],-0.543
same,PBM binding z-score,[2],-0.545
same,PBM binding z-score,[3],-0.346
same,PBM binding z-score,[4],-0.706
same,PBM binding z-score,[5],-0.617
same,PBM binding z-score,[6],-0.794
same,PBM binding z-score,[7],-0.439
same,PBM binding z-score,[8],-0.638
same,PBM binding z-score,[9],-1.13
same,PBM binding z-score,[10],-0.853
TCTAGTTGCTCAAAGGTCACACACTCGAAATGCG,PBM binding z-score,[1],5.09
same,PBM binding z-score,[2],5.26
same,PBM binding z-score,[3],3.7
same,PBM binding z-score,[4],5.39
same,PBM binding z-score,[5],1.49
same,PBM binding z-score,[6],5.88
same,PBM binding z-score,[7],6.32
same,PBM binding z-score,[8],6.78
same,PBM binding z-score,[9],6.1
same,PBM binding z-score,[10],6.91
TCTAGCAGGCCAGCGGGTCACTCAAGAGGTACGG,PBM binding z-score,[1],0.662
same,PBM binding z-score,[2],0.558
same,PBM binding z-score,[3],-0.567
same,PBM binding z-score,[4],0.777
same,PBM binding z-score,[5],-0.97
same,PBM binding z-score,[6],1.92
same,PBM binding z-score,[7],0.601
same,PBM binding z-score,[8],1.74
same,PBM binding z-score,[9],1.72
same,PBM binding z-score,[10],1.65
CCTAGCAGGCCAATCTGGGACACTCAAGGCTTGA,PBM binding z-score,[1],0.127
same,PBM binding z-score,[2],-0.43
same,PBM binding z-score,[3],-0.779
same,PBM binding z-score,[4],-1.13
same,PBM binding z-score,[5],-0.814
same,PBM binding z-score,[6],-0.0365
same,PBM binding z-score,[7],0.255
same,PBM binding z-score,[8],-0.496
same,PBM binding z-score,[9],-0.884
same,PBM binding z-score,[10],-0.673
GCTGCTAGTTCAGGTTGGTCAGCTAACGGGTACG,PBM binding z-score,[1],-0.234
same,PBM binding z-score,[2],-0.0295
same,PBM binding z-score,[3],-0.196
same,PBM binding z-score,[4],-0.351
same,PBM binding z-score,[5],-0.495
same,PBM binding z-score,[6],-0.285
same,PBM binding z-score,[7],-0.479
same,PBM binding z-score,[8],-0.127
same,PBM binding z-score,[9],-0.906
same,PBM binding z-score,[10],-0.226
TCGTATAGGTAAACAGGTGAAAGTCCGTAAGTTA,PBM binding z-score,[1],1.19
same,PBM binding z-score,[2],0.963
same,PBM binding z-score,[3],0.191
same,PBM binding z-score,[4],0.852
same,PBM binding z-score,[5],0.0957
same,PBM binding z-score,[6],1.95
same,PBM binding z-score,[7],1.46
same,PBM binding z-score,[8],2.64
same,PBM binding z-score,[9],2.92
same,PBM binding z-score,[10],2.76
GCATATAGGTAAAACAAGGTGAAAGTCCGATTGT,PBM binding z-score,[1],1.15
same,PBM binding z-score,[2],2.03
same,PBM binding z-score,[3],-0.3
same,PBM binding z-score,[4],0.461
same,PBM binding z-score,[5],-0.664
same,PBM binding z-score,[6],1.96
same,PBM binding z-score,[7],1.32
same,PBM binding z-score,[8],1.69
same,PBM binding z-score,[9],0.57
same,PBM binding z-score,[10],1.14
GTACGAAGGTGAATAGGTCGTTGATGAGTAGGCG,PBM binding z-score,[1],0.531
same,PBM binding z-score,[2],0.661
same,PBM binding z-score,[3],-0.364
same,PBM binding z-score,[4],0.505
same,PBM binding z-score,[5],-0.557
same,PBM binding z-score,[6],2.15
same,PBM binding z-score,[7],1.38
same,PBM binding z-score,[8],1.87
same,PBM binding z-score,[9],0.421
same,PBM binding z-score,[10],1.22
CGTCCAAGGTCATAGGAGGTCCGTGAAGACAGAT,PBM binding z-score,[1],7.45
same,PBM binding z-score,[2],5.69
same,PBM binding z-score,[3],0.811
same,PBM binding z-score,[4],3.99
same,PBM binding z-score,[5],0.8
same,PBM binding z-score,[6],5.61
same,PBM binding z-score,[7],4.52
same,PBM binding z-score,[8],5.1
same,PBM binding z-score,[9],1.5
same,PBM binding z-score,[10],3.67
GCGACTGCGGCATCAGCAGGTTACCATAACTTAA,PBM binding z-score,[1],-0.558
same,PBM binding z-score,[2],-0.742
same,PBM binding z-score,[3],0.0285
same,PBM binding z-score,[4],-0.388
same,PBM binding z-score,[5],-1.12
same,PBM binding z-score,[6],-0.34
same,PBM binding z-score,[7],-0.014
same,PBM binding z-score,[8],-0.695
same,PBM binding z-score,[9],-0.628
same,PBM binding z-score,[10],-0.649
CCTTACGGGTCACGAGGTTATAGCACGACGAGCG,PBM binding z-score,[1],6.74
same,PBM binding z-score,[2],4.6
same,PBM binding z-score,[3],0.401
same,PBM binding z-score,[4],4.02
same,PBM binding z-score,[5],-0.321
same,PBM binding z-score,[6],5.94
same,PBM binding z-score,[7],7.45
same,PBM binding z-score,[8],6.6
same,PBM binding z-score,[9],3.13
same,PBM binding z-score,[10],5.31
ACTAGCAGGCCAAGTTGGGGTCACTCAAACAAAG,PBM binding z-score,[1],3.18
same,PBM binding z-score,[2],3.16
same,PBM binding z-score,[3],0.123
same,PBM binding z-score,[4],4.07
same,PBM binding z-score,[5],-0.00108
same,PBM binding z-score,[6],4.63
same,PBM binding z-score,[7],1.63
same,PBM binding z-score,[8],2.88
same,PBM binding z-score,[9],0.385
same,PBM binding z-score,[10],1.96
TTACCAAGGTGAGCTGAGGCCGTTGATCCAACTC,PBM binding z-score,[1],0.053
same,PBM binding z-score,[2],-0.536
same,PBM binding z-score,[3],-0.916
same,PBM binding z-score,[4],-0.569
same,PBM binding z-score,[5],-1.39
same,PBM binding z-score,[6],0.236
same,PBM binding z-score,[7],-0.296
same,PBM binding z-score,[8],-0.253
same,PBM binding z-score,[9],-0.438
same,PBM binding z-score,[10],-0.329
ATCGAAAGGTCGAGGTTAGTATAGAGAAAGGGAA,PBM binding z-score,[1],3.77
same,PBM binding z-score,[2],3.57
same,PBM binding z-score,[3],0.422
same,PBM binding z-score,[4],2.93
same,PBM binding z-score,[5],0.526
same,PBM binding z-score,[6],4.48
same,PBM binding z-score,[7],3.03
same,PBM binding z-score,[8],3.6
same,PBM binding z-score,[9],1.65
same,PBM binding z-score,[10],2.68
